Ten compounds from the supplement of paper PMC9135407 can be followed below.

SMILES strings stand for the structures. Where a name gives a salt, the structure may show the parent alone.

This assay has as its system primary human hepatic stellate cells (donor 1). The experiment in a line: PSMB2 reference mRNA level vs DMSO (fold); higher = more PSMB2 expression. To be noted: 48 h. As for the experimental part:
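Secondary qRT-PCR screen in primary human HSCs (donor 1), 384-well plates, with compounds dispensed in quadruplicate and incubated for 48 h. Cells-to-CT lysates were used for multiplexed TaqMan qPCR of ACTA2 or COL1A1 with PSMB2 as reference. Fold changes versus DMSO come from a linear model (Ct_gene ~ Ct_PSMB2 + plate + chemical). A hit is defined as COL1A1 and ACTA2 FC <0.5 (FDR <0.05) with PSMB2 between 0.2 and 2.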
Consider `Clc1ccccc1CNCC1CCC(CNCc2ccccc2Cl)CC1` (stereo not given) (33.3333 µM), for which the “PSMB2 reference mRNA level” value was determined as 0.138.

On to `CCCCCCCCCCCCC/C=C/[C@@H](O)[C@H](CO)N(C)C` [N,N-Dimethylsphingosine] (3.33333 µM), for which the “PSMB2 reference mRNA level” value came out at 0.511.

Consider `CC(C)c1cc(-c2n[nH]c(=O)n2-c2ccc3c(ccn3C)c2)c(O)cc1O` [Ganetespib (STA-9090)] (33.3333 µM), for which the “PSMB2 reference mRNA level” value is 0.415.

For the compound `CN(C)C/C=C(/c1ccc(Br)cc1)c1cccnc1` [Zimelidine dihydrochloride] (11.1 µM), the “PSMB2 reference mRNA level” value turned out to be 0.28.

As to `Cc1cccc(Nc2nc(-c3ccncc3)cs2)c1` (11.1 µM), the “PSMB2 reference mRNA level” value came out at 1.45.

As for `O=C(c1ccc(/C=C/c2n[nH]c3ccccc23)cc1)N1CCNCC1` (33.3333 µM), the “PSMB2 reference mRNA level” value is 0.0479.

Consider `CSc1ccc2c(c1)C(N1CCN(C)CC1)Cc1ccccc1S2` (stereo not given) [Methiothepin maleate] (33.3333 µM), for which the “PSMB2 reference mRNA level” value was determined as 0.000808.

In the case of `COC(=O)N[C@H](C(=O)N1CCC[C@H]1c1ncc(-c2ccc(-c3ccc(-c4cnc([C@@H]5CCCN5C(=O)[C@@H](NC(=O)OC)C(C)C)[nH]4)cc3)cc2)[nH]1)C(C)C` (33.3333 µM), the “PSMB2 reference mRNA level” value worked out at 3.28.

As to `NC[C@@H]1O[C@H](C23CC4CC(CC(C4)C2)C3)Cc2c1ccc(O)c2O` (33.3333 µM), the “PSMB2 reference mRNA level” value turned out to be 0.00124.

Take `CN1CCN(Cc2ccc(-c3cnc4[nH]cc(-c5ccc6[nH]ccc6c5)c4c3)cc2)CC1` (6.66667 µM): the “PSMB2 reference mRNA level” value was determined as 0.507.
